# Measurements published in the supplement of paper PMC8728848.
# This is one part of a sample in which the strongest signals are shown more often than they occur.
# B1: B3GalT2 (Rattus norvegicus) (protein)
# chain: LMLQWRRRHCCFAKMSWNAKRSLFRTHLMGVLSLVFLFAMFLFFNHHDWLPGRPGFKENPVTYTFRGFRSTKTETNQSSLRNIWKEVVPQTLRPQTATNSNNTELSPQGVTGLENTLSANGSIYNEKGTGHPNSYHFKYIINEPEKCQEKSPFLILLIAAEPGQIEARRAIRQTWGNETLAPGIQITRIFLLGISIKLNGYLQHAIQEESIQYHDIIQQEYLDTYYNLTIKTLMGMNWVATYCPHTPYVMKTDSDMFVNTEYLIHKLLKPDLPPRHNYFTGYLMRGYAPNRNKDSKWYMPPDLYPSERYPVFCSGTGYVFSGDLAEKIFKVSLGIRRLHLEDVYVGICLAKLRVDPVPPPNEFVFNHWRVSYSSCKYSHLITSHQFQPSELIKYWNHLQQNKHNACVNAAKEKAGRYRHRKLH
# Key:
# Test in all cases: glycan array binding signal (z-score within array); higher = stronger binding
# Conditions in all cases: glycan notation: IUPAC condensed, linker removed
# Fuc(a1-2)Gal(b1-3)GlcNAc = molecular target: Fuc(a1-2)Gal(b1-3)GlcNAc
# How it was run: (§1)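 Glycan array binding is given as a within-array Z-score, which can be read as non-binding when negative. The arrays, 3228 of them, came from the Consortium for Functional Glycomics database and were retained only where the protein sequence was available. Z-scores were averaged across arrays of the same protein sequence at different concentrations or buffers and across linkers.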
# [1] = molecular target: Fuc(a1-2)Gal(b1-3)GlcNAc6S
# How it was run: as §1
# Fuc(a1-2)Gal(b1-4)Glc = molecular target: Fuc(a1-2)Gal(b1-4)Glc
# How it was run: as §1
# [2] = molecular target: Fuc(a1-2)Gal(b1-4)GlcNAc(b1-3)GalNAc
# How it was run: as §1
# [3] = molecular target: Fuc(a1-2)Gal(b1-4)[Fuc(a1-3)]GlcNAc(b1-2)[Fuc(a1-2)Gal(b1-4)[Fuc(a1-3)]GlcNAc(b1-4)]Man(a1-3)[Fuc(a1-2)Gal(b1-4)[Fuc(a1-3)]GlcNAc(b1-2)Man(a1-6)]Man(b1-4)GlcNAc(b1-4)GlcNAc
# How it was run: as §1
# [4] = molecular target: Fuc(a1-2)Gal6S(b1-3)GlcNAc
# How it was run: as §1
# [5] = molecular target: Fuc(a1-2)[GalNAc(a1-3)]Gal(b1-3)GlcNAc(b1-2)Man(a1-3)[Fuc(a1-2)[GalNAc(a1-3)]Gal(b1-3)GlcNAc(b1-2)Man(a1-6)]Man(b1-4)GlcNAc(b1-4)GlcNAc
# How it was run: as §1
# [6] = molecular target: Fuc(a1-2)[GalNAc(b1-3)]Gal
# How it was run: as §1
# [7] = molecular target: Fuc(a1-3)[Gal(b1-4)]GlcNAc(b1-3)Gal(b1-4)[Fuc(a1-3)]GlcNAc(b1-3)Gal(b1-4)[Fuc(a1-3)]GlcNAc
# How it was run: as §1
# [8] = molecular target: Fuc(a1-3)[Gal3S(b1-4)]Glc
# How it was run: as §1
# [9] = molecular target: Fuc(a1-3)[GalNAc(b1-4)]GlcNAc6S
# How it was run: as §1
# [10] = molecular target: Gal(a1-3)Gal(b1-4)GlcNAc(b1-2)Man
# How it was run: as §1
# [11] = molecular target: Gal(a1-3)[Gal(a1-4)]Gal(b1-4)GlcNAc
# How it was run: as §1
# [12] = molecular target: Gal(b1-3)GalNAc(a1-3)[Fuc(a1-2)]Gal(b1-4)Glc
# How it was run: as §1
# [13] = molecular target: Gal(b1-3)GlcNAc(b1-2)Man(a1-3)[Gal(b1-3)GlcNAc(b1-2)Man(a1-6)]Man(b1-4)GlcNAc(b1-4)[Fuc(a1-6)]GlcNAc
# How it was run: as §1
# [14] = molecular target: Gal(b1-3)GlcNAc(b1-2)Man(a1-3)[GlcNAc(b1-4)][Gal(b1-3)GlcNAc(b1-2)Man(a1-6)]Man(b1-4)GlcNAc(b1-4)GlcNAc
# How it was run: as §1
# [15] = molecular target: Gal(b1-3)GlcNAc(b1-3)Gal(b1-4)GlcNAc(b1-3)Gal(b1-4)GlcNAc(b1-2)[Gal(b1-3)GlcNAc(b1-3)Gal(b1-4)GlcNAc(b1-3)Gal(b1-4)GlcNAc(b1-6)]Man(a1-6)[Gal(b1-3)GlcNAc(b1-3)Gal(b1-4)GlcNAc(b1-3)Gal(b1-4)GlcNAc(b1-2)Man(a1-3)]Man(b1-4)GlcNAc(b1-4)[Fuc(a1-6)]GlcNAc
# How it was run: as §1
# [16] = molecular target: Gal(b1-3)GlcNAc(b1-3)GalNAc
# How it was run: as §1
# [17] = molecular target: Gal(b1-3)GlcNAc(b1-6)[Gal(b1-3)]GalNAc
# How it was run: as §1
# [18] = molecular target: Gal(b1-4)GlcNAc(b1-2)Man(a1-3)[Gal(b1-4)GlcNAc(b1-2)Man(a1-6)]Man(b1-4)GlcNAc(b1-4)GlcNAc
# How it was run: as §1
# [19] = molecular target: Gal(b1-4)GlcNAc(b1-2)Man(a1-3)[GlcNAc(b1-2)Man(a1-6)]Man(b1-4)GlcNAc(b1-4)GlcNAc
# How it was run: as §1
# [20] = molecular target: Gal(b1-4)GlcNAc(b1-3)Gal(b1-4)GlcNAc
# How it was run: as §1
# Gal3S(b1-3)GalNAc = molecular target: Gal3S(b1-3)GalNAc
# How it was run: as §1
# Gal6S(b1-3)GlcNAc = molecular target: Gal6S(b1-3)GlcNAc
# How it was run: as §1
# Gal6S(b1-4)GlcNAc = molecular target: Gal6S(b1-4)GlcNAc
# How it was run: as §1
# GalNAc(a1-3)GalNAc = molecular target: GalNAc(a1-3)GalNAc
# How it was run: as §1
# [21] = molecular target: GalNAc(a1-3)GalNAc(b1-3)Gal(a1-4)Gal(b1-4)Glc
# How it was run: as §1
# [22] = molecular target: GalNAc(b1-3)Gal(a1-4)Gal(b1-4)GlcNAc(b1-3)Gal(b1-4)Glc
# How it was run: as §1
# [23] = molecular target: GlcNAc(b1-3)Gal(b1-4)GlcNAc(b1-2)Man(a1-3)[GlcNAc(b1-3)Gal(b1-4)GlcNAc(b1-2)Man(a1-6)]Man(b1-4)GlcNAc(b1-4)GlcNAc
# How it was run: as §1
# [24] = molecular target: GlcNAc(b1-3)Gal(b1-4)GlcNAc(b1-3)Gal(b1-4)GlcNAc(b1-3)Gal(b1-4)GlcNAc(b1-3)Gal(b1-4)GlcNAc(b1-2)[GlcNAc(b1-3)Gal(b1-4)GlcNAc(b1-3)Gal(b1-4)GlcNAc(b1-3)Gal(b1-4)GlcNAc(b1-3)Gal(b1-4)GlcNAc(b1-6)]Man(a1-6)[GlcNAc(b1-3)Gal(b1-4)GlcNAc(b1-3)Gal(b1-4)GlcNAc(b1-3)Gal(b1-4)GlcNAc(b1-3)Gal(b1-4)GlcNAc(b1-2)Man(a1-3)]Man(b1-4)GlcNAc(b1-4)[Fuc(a1-6)]GlcNAc
# How it was run: as §1
# Kdn(a2-3)Gal(b1-4)GlcNAc = molecular target: Kdn(a2-3)Gal(b1-4)GlcNAc
# How it was run: as §1
# Man(a1-2)Man(a1-3)Man = molecular target: Man(a1-2)Man(a1-3)Man
# How it was run: as §1
# [25] = molecular target: Man(a1-2)Man(a1-3)[Man(a1-2)Man(a1-6)]Man(a1-6)[Man(a1-2)Man(a1-2)Man(a1-3)]Man(b1-4)GlcNAc(b1-4)GlcNAc
# How it was run: as §1
# [26] = molecular target: Neu5Ac(a2-3)Gal(b1-3)GalNAc(b1-3)Gal(a1-4)Gal(b1-4)Glc
# How it was run: as §1
# [27] = molecular target: Neu5Ac(a2-3)Gal(b1-4)GlcNAc
# How it was run: as §1
# [28] = molecular target: Neu5Ac(a2-3)Gal(b1-4)GlcNAc(b1-2)Man(a1-3)[GlcNAc(b1-4)][Neu5Ac(a2-3)Gal(b1-4)GlcNAc(b1-2)Man(a1-6)]Man(b1-4)GlcNAc(b1-4)GlcNAc
# How it was run: as §1
# [29] = molecular target: Neu5Ac(a2-3)Gal(b1-4)GlcNAc(b1-2)Man(a1-3)[Neu5Ac(a2-3)Gal(b1-4)GlcNAc(b1-2)Man(a1-6)]Man(b1-4)GlcNAc(b1-4)GlcNAc
# How it was run: as §1
# [30] = molecular target: Neu5Ac(a2-3)Gal(b1-4)[Fuc(a1-3)]GlcNAc6S
# How it was run: as §1
# Neu5Ac(a2-3)GalNAc = molecular target: Neu5Ac(a2-3)GalNAc
# How it was run: as §1
# Neu5Ac(a2-6)Gal = molecular target: Neu5Ac(a2-6)Gal
# How it was run: as §1
# [31] = molecular target: Neu5Ac(a2-6)Gal(b1-4)GlcNAc(b1-2)Man(a1-6)[Man(a1-3)]Man(b1-4)GlcNAc(b1-4)GlcNAc
# How it was run: as §1
# [32] = molecular target: Neu5Ac(a2-6)Gal(b1-4)GlcNAc(b1-2)[Neu5Ac(a2-6)Gal(b1-4)GlcNAc(b1-4)]Man(a1-3)[GlcNAc(b1-4)][Neu5Ac(a2-6)Gal(b1-4)GlcNAc(b1-2)[Neu5Ac(a2-6)Gal(b1-4)GlcNAc(b1-6)]Man(a1-6)]Man(b1-4)GlcNAc(b1-4)GlcNAc
# How it was run: as §1
# [33] = molecular target: Neu5Ac(a2-6)Gal(b1-4)GlcNAc(b1-2)[Neu5Ac(a2-6)Gal(b1-4)GlcNAc(b1-4)]Man(a1-3)[GlcNAc(b1-4)][Neu5Ac(a2-6)Gal(b1-4)GlcNAc(b1-4)Man(a1-6)]Man(b1-4)GlcNAc(b1-4)GlcNAc
# How it was run: as §1
# [34] = molecular target: Neu5Ac(a2-6)Gal(b1-4)GlcNAc(b1-3)Gal(b1-4)GlcNAc(b1-3)Gal(b1-4)GlcNAc(b1-2)Man(a1-3)[Neu5Ac(a2-6)Gal(b1-4)GlcNAc(b1-3)Gal(b1-4)GlcNAc(b1-3)Gal(b1-4)GlcNAc(b1-2)Man(a1-6)]GalNAc
# How it was run: as §1
# [35] = molecular target: Neu5Ac(a2-6)Gal(b1-4)GlcNAc(b1-3)[Neu5Ac(a2-6)Gal(b1-4)GlcNAc(b1-6)]GalNAc
# How it was run: as §1
# [36] = molecular target: Neu5Gc(a2-3)Gal(b1-4)[Fuc(a1-3)]GlcNAc
# How it was run: as §1
binder,measurement,setting,value
B1,glycan array binding signal (z-score),Fuc(a1-2)Gal(b1-3)GlcNAc,0.359
same,glycan array binding signal (z-score),[1],-0.012
same,glycan array binding signal (z-score),Fuc(a1-2)Gal(b1-4)Glc,-0.322
same,glycan array binding signal (z-score),[2],0.324
same,glycan array binding signal (z-score),[3],-0.914
same,glycan array binding signal (z-score),[4],0.207
same,glycan array binding signal (z-score),[5],-0.832
same,glycan array binding signal (z-score),[6],3.23
same,glycan array binding signal (z-score),[7],-0.328
same,glycan array binding signal (z-score),[8],0.499
same,glycan array binding signal (z-score),[9],2.41
same,glycan array binding signal (z-score),[10],-0.684
same,glycan array binding signal (z-score),[11],0.28
same,glycan array binding signal (z-score),[12],-0.035
same,glycan array binding signal (z-score),[13],-0.68
same,glycan array binding signal (z-score),[14],-0.55
same,glycan array binding signal (z-score),[15],2.97
same,glycan array binding signal (z-score),[16],0.129
same,glycan array binding signal (z-score),[17],0.217
same,glycan array binding signal (z-score),[18],-0.8
same,glycan array binding signal (z-score),[19],-0.763
same,glycan array binding signal (z-score),[20],0.439
same,glycan array binding signal (z-score),Gal3S(b1-3)GalNAc,0.283
same,glycan array binding signal (z-score),Gal6S(b1-3)GlcNAc,2.69
same,glycan array binding signal (z-score),Gal6S(b1-4)GlcNAc,-0.022
same,glycan array binding signal (z-score),GalNAc(a1-3)GalNAc,-0.798
same,glycan array binding signal (z-score),[21],-0.606
same,glycan array binding signal (z-score),[22],-0.596
same,glycan array binding signal (z-score),[23],-0.524
same,glycan array binding signal (z-score),[24],-1.04
same,glycan array binding signal (z-score),Kdn(a2-3)Gal(b1-4)GlcNAc,2.76
same,glycan array binding signal (z-score),Man(a1-2)Man(a1-3)Man,0.139
same,glycan array binding signal (z-score),[25],-0.337
same,glycan array binding signal (z-score),[26],-0.318
same,glycan array binding signal (z-score),[27],1.9
same,glycan array binding signal (z-score),[28],0.483
same,glycan array binding signal (z-score),[29],1.88
same,glycan array binding signal (z-score),[30],0.576
same,glycan array binding signal (z-score),Neu5Ac(a2-3)GalNAc,2.8
same,glycan array binding signal (z-score),Neu5Ac(a2-6)Gal,2.53
same,glycan array binding signal (z-score),[31],0.005
same,glycan array binding signal (z-score),[32],2.01
same,glycan array binding signal (z-score),[33],1.82
same,glycan array binding signal (z-score),[34],2.1
same,glycan array binding signal (z-score),[35],-1.14
same,glycan array binding signal (z-score),[36],-0.164
